Most compounds without a hit are left out; they make up all but 2.9% or so of the library.
ADAM17 inh: ADAM17 inhibition, QFRET primary screen; P78536; recombinant ADAM17, EDANS/DABCYL FRET peptide cleavage; inhibition, % at 6.95 µM; hit rate 0.83% among 370,000; AID 720648;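 active = inhibition above the mean of compounds lying between control limits plus 3 SD, set per campaign, cut at about 8.5% in these data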
Target sequence (P78536 215-824 limits assumed): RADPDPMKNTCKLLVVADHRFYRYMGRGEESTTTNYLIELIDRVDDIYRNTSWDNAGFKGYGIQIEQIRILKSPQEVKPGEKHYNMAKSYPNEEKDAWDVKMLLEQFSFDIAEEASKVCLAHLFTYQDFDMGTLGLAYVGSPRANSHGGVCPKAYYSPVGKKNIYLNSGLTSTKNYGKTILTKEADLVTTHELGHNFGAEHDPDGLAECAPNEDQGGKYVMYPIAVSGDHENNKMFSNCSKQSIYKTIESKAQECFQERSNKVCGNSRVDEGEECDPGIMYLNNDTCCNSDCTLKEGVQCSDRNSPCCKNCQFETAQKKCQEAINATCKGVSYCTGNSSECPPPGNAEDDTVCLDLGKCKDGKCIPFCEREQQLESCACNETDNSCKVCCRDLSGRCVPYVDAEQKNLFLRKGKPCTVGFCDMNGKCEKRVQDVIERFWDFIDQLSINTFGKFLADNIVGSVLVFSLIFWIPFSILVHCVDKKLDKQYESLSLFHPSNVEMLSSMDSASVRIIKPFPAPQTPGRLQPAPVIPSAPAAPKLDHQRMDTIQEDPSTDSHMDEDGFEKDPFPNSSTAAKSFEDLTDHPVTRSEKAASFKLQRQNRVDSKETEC
ADAM10 inh: ADAM10 inhibition, QFRET primary screen; recombinant ADAM10, EDANS/DABCYL FRET peptide cleavage, 3 h; AID 720582; inhibition, % at 7 µM; hit rate 0.62% among 370,000;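 active = inhibition above a per-campaign cutoff equal to the mean of compounds falling between control-based bounds plus 3 SD, cut at about 20% in these data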
PLCg1 inh: inhibitors of human phospholipase C gamma1; P19174; purified PLC-gamma1, fluorogenic substrate, fluorescence; inhibition, % at 12.2 µM; hit rate 0.84% among 370,000; in the data active = inhibition above about 9.5%
PLC-beta3 inh: inhibitors of human phospholipase C beta3; Purified PLC-beta3, fluorogenic substrate, fluorescence; Q01970; inhibition, % at 12.2 µM; hit rate 0.18% among 370,000; in the data active = inhibition above about 11%
proKLK7 act: proKLK7 (human) activation, primary screen | P49862 | purified proKLK7, EDANS-DABCYL substrate fluorescence; 100% is mature enzyme control, 0% vehicle | activation, % at 7 µM | hit rate 0.9% among 370,000;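 active = activation above the mean of all tested compounds plus 3 SD, computed per campaign excluding outliers beyond control limits, cut at about 13% in these data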
proKLK7 act conf: confirmation of human kallikrein-7 zymogen activators. shares compounds with proKLK7 act. purified proKLK7, EDANS-DABCYL substrate fluorescence; scaled: vehicle 0, mature enzyme 100. activation, % at 7 µM. hit rate 68% among 3,200;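 active = activation, as change over the incubation, above the mean of all tested compounds plus 3 SD, cut at about 13% in these data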
EDANS-DABCYL int: optically interferes with EDANS-DABCYL signal, flagging KLK7 hits | shares compounds with proKLK7 act | EDANS-DABCYL substrate fluorescence interference, no enzyme, 4 h; solvent 0%, active enzyme control 100% | activation, % at 7 µM | hit rate 80% among 3,200 | AID 686952;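 active = activation above the all-compound mean plus 3 SD, ignoring values outside control-based bounds, cut at about 4.8% in these data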;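 also: value is the 4 h activation minus the activation read at time zero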
K7 EDANS ctr: EDANS fluorescence interference in dose response, no enzyme; shares compounds with proKLK7 act; EDANS-DABCYL peptide fluorescence interference; EC50, µM; hit rate 20% among 250;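 active = compounds that raise the fluorescence signal in this interference counterscreen, with EC50 at or below 10 µM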;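 also: intact quenched peptide substrate alone read at 355 nm excitation and 520 nm emission; signal is fluorescence gain from T0 to T4 after four hours at room temperature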
Of the large screens only hits and unclear results are named; the others gave an inactive call (follow-up assays come after a bar, where shown).

CCOC(=O)N1CCC(N2C(=O)c3ccccc3C2Nc2ccc3c(C)cc(=O)oc3c2)CC1 (stereo not drawn)	proKLK7 act 36 | proKLK7 act conf inactive | EDANS-DABCYL int inactive
CS(=O)(=O)N1CCN(C(=O)c2cc(-c3ccccc3)nc3ccccc23)CC1	none
COC(=O)[C@]1(CC(C)C)NC=C(C(=O)c2ccccc2)[C@@H]1c1cccs1	none
O=c1ccc2cc3c4c(c2o1)CCCN4CCC3	proKLK7 act 88.8 | proKLK7 act conf 66.5 | EDANS-DABCYL int 73.2
CNc1cnc(-c2ccsc2)cn1	proKLK7 act 15 | proKLK7 act conf inactive | EDANS-DABCYL int 12
CC(C)c1[nH]nc2c1C(c1cccc(C(F)(F)F)c1)N(Cc1ccccc1)C2=O (stereo not drawn)	none
COc1ccc(C2=NN(c3ccc(C(=O)O)cc3)C(c3ccc(OC)c(OC)c3)C2)cc1 (stereo not drawn)	proKLK7 act 67 | proKLK7 act conf 65 | EDANS-DABCYL int 63
COC(=O)[C@]12C[C@H](CC(=O)N3CCCCC3)C(=O)N(Cc3ccc(Cl)cc3Cl)C1=C[C@H](C1CCCC1)O[C@@H]2C	none
Cc1cccc(-c2nnc(SCC(=O)Nc3ccc(-c4nc5ccc(C)cc5s4)cc3)n2Cc2ccco2)c1	proKLK7 act 67.8 | proKLK7 act conf 61.7 | EDANS-DABCYL int 91.6
Cc1c(C)c2cc(Cl)c(O)c(CN(C)C)c2oc1=O	proKLK7 act 74 | proKLK7 act conf 63 | EDANS-DABCYL int 65
c1cc(Nc2ncnc3sc4c(c23)CCC4)ccn1	proKLK7 act 32 | proKLK7 act conf 56 | EDANS-DABCYL int 64
CC(c1nc2ccccc2[nH]1)n1c(=O)c(-c2cccs2)nc2ccccc21 (stereo not drawn)	proKLK7 act 189.9 | proKLK7 act conf 21.8 | EDANS-DABCYL int inactive | K7 EDANS ctr 7.55
COc1ccc(C(CCNCc2ccc(F)cc2)c2ccc(F)cc2)cc1 (stereo not drawn)	none
CCN1CCN(S(=O)(=O)c2ccc3c4c(cccc24)C(=O)N3CC)CC1	proKLK7 act 56 | proKLK7 act conf 44 | EDANS-DABCYL int 46
CCOC(=O)c1cc(=O)n2c(nc3ccccc32)[nH]1	proKLK7 act 23 | proKLK7 act conf 77 | EDANS-DABCYL int 79
CCC(C)(C)n1nnnc1C(c1cc2cc(OC)c(OC)cc2[nH]c1=O)N1CCc2ccccc21 (stereo not drawn)	none
CC(C)NC(=O)CCn1nnc(-c2cccs2)n1	none
c1ccc2c(c1)NC(c1ccncc1)n1c-2nc2ccccc21 (stereo not drawn)	proKLK7 act 28.9 | proKLK7 act conf inactive | EDANS-DABCYL int inactive
COC(=O)[C@]12C[C@H](CC(=O)NCc3ccc(OC)c(OC)c3)C(=O)N(Cc3ccc(Cl)cc3Cl)C1=C[C@H](C1CCCC1)O[C@@H]2C	none
CCN(CC)C(=O)COc1ccc2c(c1)C(=O)CC(C)(C)O2	proKLK7 act 47 | proKLK7 act conf 40 | EDANS-DABCYL int 71
Cc1nc2[nH]c(=O)c3c(n2n1)NC1=C(C(=O)CC(C)(C)C1)C3c1ccccc1 (stereo not drawn)	proKLK7 act 47 | proKLK7 act conf inactive | EDANS-DABCYL int 11
CCOC(=O)COc1ccc2c(c1)C(=O)CC1(CCCCC1)O2	proKLK7 act 24 | proKLK7 act conf 14 | EDANS-DABCYL int 10 | K7 EDANS ctr inactive
Cc1ccc(-c2[nH]c(-c3ccc(C(=O)O)cc3)nc2-c2ccccc2)cc1	proKLK7 act 33 | proKLK7 act conf 67 | EDANS-DABCYL int 69
COC(=O)c1nn(-c2ccc3c(c2)CCN3C(C)=O)cc1O	proKLK7 act 124 | proKLK7 act conf 29 | EDANS-DABCYL int 31
C=CCNC(=S)NNC(=O)c1cccn(Cc2ccc(Cl)cc2)c1=O	proKLK7 act 27 | proKLK7 act conf 39 | EDANS-DABCYL int 47
Nc1[nH]c(C(=O)c2ccccc2)c(-c2ccc(Br)cc2)c1C(=O)N1CCN(CCO)CC1	none (no result: proKLK7 act)
CC1(C)CC(=O)c2cc(OCC(=O)NCCCN3CCN(c4ccccc4F)CC3)ccc2O1	proKLK7 act 18 | proKLK7 act conf 17 | EDANS-DABCYL int 21
CC(C)N(C(N)=NC(=O)OCc1ccccc1)C(C)C	none
CC(C)CNS(=O)(=O)c1ccc(CCC(=O)O)cc1	none
C=CCn1c(SCC(=O)Nc2ccc(-c3nc4ccc(C)cc4s3)cc2)nnc1-c1ccncc1	none
Nc1ccn([C@@H]2O[C@H](CN=C3NS(=O)(=O)c4ccccc43)[C@@H](O)[C@H]2O)c(=O)n1	none
O=C(CSc1nc(C(F)(F)F)cc(=O)[nH]1)N1CCC(Cc2ccccc2)CC1	none
O=C(c1cccn2c(=O)c3ccccc3nc12)N1CCN(Cc2ccc3c(c2)OCO3)CC1	proKLK7 act 15 | proKLK7 act conf 22 | EDANS-DABCYL int 28
CN(CC(=O)N/N=C/c1ccc(F)cc1)S(=O)(=O)c1ccccc1	none
COc1cc2cc(CN(Cc3nnnn3Cc3ccccc3)CC3CCCO3)c(=O)[nH]c2cc1OC (stereo not drawn)	proKLK7 act 41 | proKLK7 act conf inactive | EDANS-DABCYL int inactive
Cc1cc2c(C)cc(=O)oc2c2c1NCCC2	proKLK7 act 68 | proKLK7 act conf 62 | EDANS-DABCYL int 63
O=C(NCCc1ccccc1F)C1C(=O)Nc2ccccc2C(=O)N1C1CCCCC1 (stereo not drawn)	none
CCCCc1cc(=O)oc2cc(C)cc(OCC(=O)N3CCC(C(=O)O)CC3)c12	proKLK7 act 17 | proKLK7 act conf 25 | EDANS-DABCYL int 18 | K7 EDANS ctr inactive
Cc1ccc(C(=O)CC(=O)c2ccc(C)cc2O)cc1	none
COc1ccc(-n2c(Cc3cccn3C)nnc2SCC(=O)Nc2ccccc2)cc1	none
Cc1cc(N2CCNC[C@@H]2C)ccc1N1CCN(Cc2ccccc2)[C@@H](C)C1	none
O=c1[nH]c2cc3c(cc2cc1C(c1nnnn1CC1CCCO1)N1CCCC1)OCO3 (stereo not drawn)	proKLK7 act 15 | proKLK7 act conf inactive | EDANS-DABCYL int 9.4
N#Cc1c(C(F)(F)F)cc(-c2cccc(Cl)c2)[nH]c1=O	proKLK7 act 20 | proKLK7 act conf 51 | EDANS-DABCYL int 48
O=C(c1cc(-c2cccs2)nc2ccccc12)N1CCN(CCO)CC1	proKLK7 act 14 | proKLK7 act conf 22 | EDANS-DABCYL int 14 | K7 EDANS ctr inactive
CN1CCN(C(=O)c2cc3c(=O)n4ccccc4nc3s2)CC1	proKLK7 act 48 | proKLK7 act conf 70 | EDANS-DABCYL int 71
CCOC(=O)c1cc2nc(-c3ccccc3)cc(C)n2n1	none
CCc1c(-c2ccccc2F)ncn1CCc1ccccc1OC	none
CCCCN(CC)CCCNC(=O)c1cc2cc3ccc(C)cc3nc2o1	proKLK7 act 22 | proKLK7 act conf inactive | EDANS-DABCYL int 13

From PubChem
